Here are results for 9 compounds from PubChem BioAssay (Tox21).

SMILES strings stand for the structures. Values without a mark were called inactive. Inconclusive results are not listed. Calls of active or inactive are those of the source. Unless noted, calls follow the shape of the dose curve; as a rule, active = well fitted curve in the direction sought with a large enough effect in the repeat runs; inconclusive = weak or mixed curves; inactive = no such curve, though single readings can be large; an effect the other way counts as inactive or inconclusive.

A short description of test [1]: qHTS assay to identify small molecule agonists of the TGF-beta/Smad signaling pathway (AID 1346859; active = well fitted activation curve with a large enough effect in the signal ratio in the repeat runs, not every such curve was filed as active; the % refers to the signal ratio; also: series mostly up to about 77 µM). The method, boiled down:
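Read-out: fluorescence at 460 and 530 nm (405 nm excitation) after a 2 hr room-temperature incubation with beta-lactamase FRET substrate. SBE-bla HEK 293T cells had been treated with test compounds for 5 hr at 37 C.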
(In qHTS, concentration-response curves come from the screen itself.)

Test [2] can be described thus: Human pregnane X receptor (PXR) small molecule agonists, qHTS cell viability counter screen (AID 1346977). Also: nearly all actives have a fitted effect of over 50% in size. In a few lines: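 Fluorescence read-out (CellTiter-Fluor) of viability in PXR-Luc HepG2 cells, multiplexed with the luciferase agonist read. Compounds in DMSO added after 5hr plating; 24hr total exposure at 37C, 5% CO2.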
Test [3] can be described thus: Caspase-3/7 induction in HepG2 cells by small molecules, qHTS assay (AID 1346978). Also: nearly all actives have a fitted effect of over 15% in size. The method, boiled down:
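Wild-type HepG2 cells (2,000/well) were settled 5 h at 37 C, 5% CO2, then exposed to compounds in DMSO for 17 h. Caspase-3/7 activity was read by luminescence 30 min after adding Caspase-Glo 3/7 reagent at room temperature.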

The nature of test [4]: Caspase-3/7 induction in CHO-K1 cells by small molecules, qHTS cell viability counter screen (AID 1346979). Also: nearly all actives have a fitted effect of over 35% in size. The method, boiled down: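 CHO-K1 wt, 1,500 cells/well; 5hr pre-incubation 37C/5% CO2; compound pin transfer (DMSO); 16hr exposure; CellTiter-Fluor added, 1hr, fluorescence read.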
Test [5] is described as follows: Caspase-3/7 induction in CHO-K1 cells by small molecules, qHTS assay (AID 1346980). Also: nearly all actives have a fitted effect of over 15% in size. In a few lines: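 Wild-type cells were seeded at 1,500 per well and settled 5 hr at 37 C, 5% CO2, then exposed to DMSO-dissolved compounds for 17 hr. Caspase-Glo 3/7 reagent was added, and luminescence was read after 30min at room temperature.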
Test [6] can be described thus: Caspase-3/7 induction in HepG2 cells by small molecules, qHTS cell viability counter screen (AID 1346981). Also: series mostly up to about 92 µM; nearly all actives have a fitted effect of over 30% in size. In a few lines: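 Fluorescence read-out of live-cell protease activity (CellTiter-Fluor) after 1 hr with reagent. This was measured in the same wells as the caspase-3/7 luminescence, on HepG2 cells exposed to DMSO-dissolved compounds for 16 hr at 37 C.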
Test [7] deals with Nuclear receptor subfamily 1 group I member 2 (Homo sapiens) (UniProt O75469). As to the kind of experiment: Human pregnane X receptor (PXR) small molecule agonists, qHTS assay (AID 1346982). Also: nearly all actives have a fitted effect of over 35% in size. Also: potency is read from the fitted curve at half-maximal effect. The method, boiled down: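 HepG2 PXR-Luc reporter line, 5% charcoal-stripped FBS; 5 hr pre-incubation, compound (DMSO) 24 hr at 37 C/5% CO2; ONE-Glo 30 min RT; luminescence read-out.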
Nuclear receptor subfamily 1 group I member 2 (Homo sapiens), sequence (O75469 whole entry, looked up): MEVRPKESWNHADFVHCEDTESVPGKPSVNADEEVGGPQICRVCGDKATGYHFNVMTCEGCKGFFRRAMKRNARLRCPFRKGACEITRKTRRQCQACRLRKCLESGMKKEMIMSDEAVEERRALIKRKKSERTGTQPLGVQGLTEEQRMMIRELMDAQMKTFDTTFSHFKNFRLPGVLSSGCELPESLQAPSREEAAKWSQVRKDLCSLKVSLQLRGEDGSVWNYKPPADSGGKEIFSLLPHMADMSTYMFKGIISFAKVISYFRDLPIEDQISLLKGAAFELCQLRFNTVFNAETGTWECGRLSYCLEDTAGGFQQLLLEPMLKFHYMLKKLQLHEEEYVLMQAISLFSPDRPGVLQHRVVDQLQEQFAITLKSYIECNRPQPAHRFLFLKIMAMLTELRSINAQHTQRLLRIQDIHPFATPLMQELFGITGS
Test [8] has as its target Cytochrome P450 2D6 (Homo sapiens) (UniProt P10635). As to the kind of experiment: Cytochrome P450 Family 2 Subfamily D Member 6 (CYP2D6) small molecule antagonists: luciferase reporter qHTS assay (AID 1671196). Also: nearly all actives have a fitted effect of over 50% in size. Also: potency is read from the fitted curve at half-maximal effect. As to activity change, negative = inhibition: series mostly up to about 120 µM. The method, boiled down: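 Luminogenic proluciferin substrate, CYP2D6 enzyme; 10 min RT preincubation with compound, NADPH regeneration system added, 1 h RT. Stop/detection reagent, 20 min RT, luminescence read (RLU). Signal proportional to CYP activity.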

In test [9] the target is Cytochrome P450 2C19 (Homo sapiens) (UniProt P33261). The experiment in a line: Cytochrome P450 Family 2 Subfamily C Member 19 (CYP2C19) small molecule antagonists: luciferase reporter qHTS assay (AID 1671197). Also: nearly all actives have a fitted effect of over 65% in size. Also: potency is read from the fitted curve at half-maximal effect. As to activity change, negative = inhibition: series mostly up to about 120 µM. The method, boiled down:
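Compounds were tested on CYP2C19 activity via proluciferin conversion to luciferin. The 37C, 1 h reaction followed NADPH addition; detection reagent stopped it.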
For orientation: In a reporter assay the amount or activity of a reporter protein is the signal.

In test [10] the target is Cytochrome P450 2C9 (Homo sapiens) (UniProt P11712). As to the kind of experiment: Cytochrome P450 Family 2 Subfamily C Member 9 (CYP2C9) small molecule antagonists: luciferase reporter qHTS assay (AID 1671198). Also: series mostly up to about 120 µM; nearly all actives have a fitted effect of over 50% in size. The method, boiled down: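 CYP2C9 activity was measured with a P450-Glo proluciferin substrate. Enzyme–substrate mix was held with compound for 10 min at room temperature, then NADPH regeneration solution was added for 1 h at 37C. Luciferin product was read as luminescence.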
Cytochrome P450 2C9 (Homo sapiens), sequence (P11712 whole entry, looked up): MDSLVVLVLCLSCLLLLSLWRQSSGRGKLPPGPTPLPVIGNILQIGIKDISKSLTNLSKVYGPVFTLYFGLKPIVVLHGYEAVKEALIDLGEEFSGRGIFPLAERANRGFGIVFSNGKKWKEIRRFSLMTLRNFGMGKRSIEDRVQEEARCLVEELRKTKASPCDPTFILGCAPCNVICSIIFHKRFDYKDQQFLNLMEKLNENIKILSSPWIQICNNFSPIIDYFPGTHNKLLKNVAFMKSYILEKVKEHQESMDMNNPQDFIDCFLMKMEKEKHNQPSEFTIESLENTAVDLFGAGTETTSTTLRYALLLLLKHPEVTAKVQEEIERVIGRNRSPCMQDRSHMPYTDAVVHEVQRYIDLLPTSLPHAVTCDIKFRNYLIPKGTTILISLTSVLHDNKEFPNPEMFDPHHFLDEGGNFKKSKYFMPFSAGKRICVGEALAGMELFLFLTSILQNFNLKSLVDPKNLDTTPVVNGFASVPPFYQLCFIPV

The target in test [11] is Cytochrome P450 1A2 (Homo sapiens) (UniProt P05177). The experiment in a line: Cytochrome P450 Family 1 Subfamily A Member 2 (CYP1A2) small molecule antagonists: luciferase reporter qHTS assay (AID 1671199). Also: nearly all actives have a fitted effect of over 50% in size. Also: potency is read from the fitted curve at half-maximal effect. As to activity change, negative = inhibition: series mostly up to about 120 µM. The method, boiled down:
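Luminescence readout (relative luminescence units) after luciferin detection reagent, 20 min RT. Preceded by 1 h room-temperature CYP1A2 reaction with NADPH regeneration solution following 10 min compound preincubation with enzyme and proluciferin substrate. Furafylline positive control.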

Test [12] addresses Voltage-gated inwardly rectifying potassium channel KCNH2 (Homo sapiens) (UniProt Q12809). The experiment in a line: Human Ether-a-go-go-Related Gene (hERG) channel small molecule antagonists: fluorescence cell-based qHTS assay (AID 1671200). The method, boiled down: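 Read-out: thallium influx as a surrogate for potassium, tracked as fluorescence (480 nm ex/540 nm em) every second for 2 min after Stimulus Buffer addition in dye-loaded hERG-U2OS cells.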
In general terms: hERG is a cardiac potassium channel; its block is linked to QT prolongation.

Test [13] concerns the target Cytochrome P450 3A4 (Homo sapiens) (UniProt P08684). As to the kind of experiment: Cytochrome P450 Family 3 Subfamily A Member 4 (CYP3A4) small molecule antagonists: luciferase reporter qHTS assay (AID 1671201). In a few lines: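 Luminescent readout (RLU) proportional to CYP3A4 activity, from luciferin generated off a proluciferin substrate. Enzyme–substrate mix plus compound 10 min at room temp, NADPH regeneration 1 h, detection reagent 20 min.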

Test [14] addresses Thyrotropin-releasing hormone receptor (Homo sapiens) (UniProt P34981). As to the kind of experiment: qHTS assay to identify small molecule antagonists of the thyrotropin-releasing hormone receptor (TRHR) signaling pathway (AID 1346877; active = well fitted inhibition curve with a large enough effect in the repeat runs, not every such curve was filed as active; also: series mostly up to about 51 µM). The method, boiled down:
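HEK293/TRHR cells, 18 h, 37 °C; Ca2+ dye 2 h; cpd 5 min RT; TRH 1 nM final; fluorescence read 3 min, 1 s intervals; 15 concs, triplicate.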

The target is the same in test [15]. As to the kind of experiment: qHTS assay to identify small molecule agonists of the thyrotropin-releasing hormone receptor (TRHR) signaling pathway (AID 1346891; calls by dose curve;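 also: HEK293 cells expressing TRHR with calcium dye readout; series mostly up to about 58 µM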). The method, boiled down:
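HEK293/TRHR cells, 1500 per well, 18 h 37 °C; Ca dye 2 h 37 °C; pin-tool compound addition (agonist mode); kinetic fluorescence 3 min, 1 s reads; 15 concentrations, triplicate.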

The target of test [16] is Nuclear receptor subfamily 1 group I member 2 (Rattus norvegicus) (UniProt Q9R1A7). The experiment in a line: Rat pregnane X receptor (rPXR) activation by small molecules, qHTS assay (AID 1346983). Also: nearly all actives have a fitted effect of over 20% in size. The note with it: rPXR luciferase reporter cells, One-Glo luminescence, 24 h; max activation: stronger effect = higher value. In a few lines:
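Cell-based rPXR luciferase reporter assay, 2,000 cells per well, rested 5hr at 37 C before compound addition in DMSO, then 24 hr at 37 C. One-Glo reagent was added and luminescence read after 30 min at room temperature.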

Test [17] has as its target Nuclear receptor subfamily 1 group I member 2 (Homo sapiens) (UniProt O75469). As to the kind of experiment: CYP3A4 induction through human pregnane X receptor (PXR) by small molecules, qHTS assay (AID 1346984). Also: nearly all actives have a fitted effect of over 40% in size. In a few lines: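 HepG2-derived DPX-2 line carrying PXR plus a CYP3A4-promoter luciferase reporter; cells plated 5 hr, compound-exposed 24 hr at 37C. CYP3A4 activity probed with 3uM (final) Luciferin-IPA for 3hr, then luciferase read after One-Glo.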

Test [18] shares this target. As to the kind of experiment: Human pregnane X receptor (PXR) activation by small molecules, qHTS assay (AID 1346985). Also: nearly all actives have a fitted effect of over 40% in size. In a few lines: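 DPX-2 cells (HepG2 co-transfected with a PXR response element and a CYP3A4-promoter luciferase construct) were seeded at 2,000 per well, rested 5 hr at 37C, then exposed to DMSO-dissolved compounds for 24 hr. Activation was read as luciferase luminescence.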
% is scaled to controls: 0 for no effect and ±100 for the full control effect.

Cytochrome P450 1A2 (Homo sapiens), sequence (P05177 whole entry, looked up): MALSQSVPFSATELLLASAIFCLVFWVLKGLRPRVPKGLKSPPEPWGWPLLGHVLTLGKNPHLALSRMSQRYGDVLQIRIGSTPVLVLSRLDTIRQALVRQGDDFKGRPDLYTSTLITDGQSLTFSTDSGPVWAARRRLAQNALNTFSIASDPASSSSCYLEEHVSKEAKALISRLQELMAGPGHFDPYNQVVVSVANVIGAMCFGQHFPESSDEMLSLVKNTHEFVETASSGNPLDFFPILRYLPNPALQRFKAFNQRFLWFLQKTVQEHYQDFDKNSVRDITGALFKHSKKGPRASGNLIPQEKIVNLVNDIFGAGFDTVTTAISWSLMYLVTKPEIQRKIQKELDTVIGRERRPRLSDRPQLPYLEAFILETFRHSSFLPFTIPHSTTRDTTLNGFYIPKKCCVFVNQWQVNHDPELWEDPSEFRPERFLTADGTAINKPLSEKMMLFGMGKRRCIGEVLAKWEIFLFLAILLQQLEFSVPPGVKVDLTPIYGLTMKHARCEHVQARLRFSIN
Thyrotropin-releasing hormone receptor (Homo sapiens), sequence (P34981 whole entry, looked up): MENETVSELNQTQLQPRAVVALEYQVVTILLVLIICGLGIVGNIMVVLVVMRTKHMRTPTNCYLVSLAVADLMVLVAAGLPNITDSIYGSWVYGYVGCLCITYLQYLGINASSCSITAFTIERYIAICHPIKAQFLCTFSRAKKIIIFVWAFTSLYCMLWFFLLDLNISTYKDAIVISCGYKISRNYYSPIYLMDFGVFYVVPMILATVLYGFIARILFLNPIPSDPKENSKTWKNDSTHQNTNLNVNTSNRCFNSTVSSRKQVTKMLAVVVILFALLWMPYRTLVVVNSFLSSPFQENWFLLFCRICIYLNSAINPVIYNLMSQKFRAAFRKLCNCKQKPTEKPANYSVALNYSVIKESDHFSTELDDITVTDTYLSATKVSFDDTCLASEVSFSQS
Cytochrome P450 2D6 (Homo sapiens), sequence (P10635 whole entry, looked up): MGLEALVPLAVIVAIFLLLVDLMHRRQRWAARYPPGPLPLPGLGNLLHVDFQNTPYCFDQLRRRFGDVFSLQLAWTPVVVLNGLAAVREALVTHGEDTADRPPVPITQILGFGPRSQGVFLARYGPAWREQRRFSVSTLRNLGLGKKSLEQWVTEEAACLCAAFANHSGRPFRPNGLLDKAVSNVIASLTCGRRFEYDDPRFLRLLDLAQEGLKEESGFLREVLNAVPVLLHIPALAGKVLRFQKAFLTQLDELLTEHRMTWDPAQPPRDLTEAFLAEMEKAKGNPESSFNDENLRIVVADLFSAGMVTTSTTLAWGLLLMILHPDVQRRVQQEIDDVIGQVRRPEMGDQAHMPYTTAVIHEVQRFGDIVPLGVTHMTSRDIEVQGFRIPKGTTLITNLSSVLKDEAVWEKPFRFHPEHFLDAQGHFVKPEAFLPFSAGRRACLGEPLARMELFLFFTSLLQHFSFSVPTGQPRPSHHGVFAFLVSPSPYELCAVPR
Voltage-gated inwardly rectifying potassium channel KCNH2 (Homo sapiens), sequence (Q12809 whole entry, looked up): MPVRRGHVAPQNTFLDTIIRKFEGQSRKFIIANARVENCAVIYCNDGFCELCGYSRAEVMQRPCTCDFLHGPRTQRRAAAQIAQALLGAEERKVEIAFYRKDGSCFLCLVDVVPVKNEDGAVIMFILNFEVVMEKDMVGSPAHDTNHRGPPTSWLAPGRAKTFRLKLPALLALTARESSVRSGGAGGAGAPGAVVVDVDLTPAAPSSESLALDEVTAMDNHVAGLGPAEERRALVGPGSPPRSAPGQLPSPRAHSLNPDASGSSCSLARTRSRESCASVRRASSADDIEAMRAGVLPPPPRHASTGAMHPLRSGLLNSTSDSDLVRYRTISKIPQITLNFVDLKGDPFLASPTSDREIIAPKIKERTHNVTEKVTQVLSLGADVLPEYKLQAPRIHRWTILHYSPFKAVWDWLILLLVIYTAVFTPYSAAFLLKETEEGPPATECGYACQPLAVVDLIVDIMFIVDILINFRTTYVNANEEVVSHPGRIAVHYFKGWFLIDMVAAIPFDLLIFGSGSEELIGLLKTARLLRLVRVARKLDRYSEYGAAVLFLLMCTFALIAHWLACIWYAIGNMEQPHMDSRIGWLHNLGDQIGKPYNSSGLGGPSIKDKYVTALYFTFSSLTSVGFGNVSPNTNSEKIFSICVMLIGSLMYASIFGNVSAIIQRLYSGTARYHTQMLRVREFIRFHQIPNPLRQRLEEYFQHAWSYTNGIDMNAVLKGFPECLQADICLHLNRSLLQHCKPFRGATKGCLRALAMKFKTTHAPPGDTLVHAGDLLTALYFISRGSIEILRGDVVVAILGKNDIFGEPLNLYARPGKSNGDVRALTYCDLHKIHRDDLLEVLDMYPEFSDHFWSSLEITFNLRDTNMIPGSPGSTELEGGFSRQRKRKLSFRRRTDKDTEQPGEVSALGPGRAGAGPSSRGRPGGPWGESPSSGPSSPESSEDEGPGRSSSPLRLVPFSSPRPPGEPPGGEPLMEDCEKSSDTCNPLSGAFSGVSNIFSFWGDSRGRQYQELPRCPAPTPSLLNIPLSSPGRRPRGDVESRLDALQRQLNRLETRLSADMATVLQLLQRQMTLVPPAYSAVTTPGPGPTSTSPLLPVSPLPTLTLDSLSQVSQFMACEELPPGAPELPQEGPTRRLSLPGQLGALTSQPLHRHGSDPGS
Cytochrome P450 2C19 (Homo sapiens), sequence (P33261 whole entry, looked up): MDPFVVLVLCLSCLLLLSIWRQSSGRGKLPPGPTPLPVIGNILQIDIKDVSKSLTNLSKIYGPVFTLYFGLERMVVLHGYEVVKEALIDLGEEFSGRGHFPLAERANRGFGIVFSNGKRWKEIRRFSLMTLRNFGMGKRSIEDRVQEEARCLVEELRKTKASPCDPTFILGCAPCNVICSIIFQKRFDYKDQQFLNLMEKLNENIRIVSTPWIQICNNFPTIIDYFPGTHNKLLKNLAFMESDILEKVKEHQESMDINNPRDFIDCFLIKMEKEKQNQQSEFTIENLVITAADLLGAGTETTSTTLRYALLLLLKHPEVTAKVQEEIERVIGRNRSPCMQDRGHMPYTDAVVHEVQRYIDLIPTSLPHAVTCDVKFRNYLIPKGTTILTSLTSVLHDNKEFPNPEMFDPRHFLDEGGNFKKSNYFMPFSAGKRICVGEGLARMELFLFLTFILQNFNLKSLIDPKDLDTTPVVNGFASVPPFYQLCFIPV
Cytochrome P450 3A4 (Homo sapiens), sequence (P08684 whole entry, looked up): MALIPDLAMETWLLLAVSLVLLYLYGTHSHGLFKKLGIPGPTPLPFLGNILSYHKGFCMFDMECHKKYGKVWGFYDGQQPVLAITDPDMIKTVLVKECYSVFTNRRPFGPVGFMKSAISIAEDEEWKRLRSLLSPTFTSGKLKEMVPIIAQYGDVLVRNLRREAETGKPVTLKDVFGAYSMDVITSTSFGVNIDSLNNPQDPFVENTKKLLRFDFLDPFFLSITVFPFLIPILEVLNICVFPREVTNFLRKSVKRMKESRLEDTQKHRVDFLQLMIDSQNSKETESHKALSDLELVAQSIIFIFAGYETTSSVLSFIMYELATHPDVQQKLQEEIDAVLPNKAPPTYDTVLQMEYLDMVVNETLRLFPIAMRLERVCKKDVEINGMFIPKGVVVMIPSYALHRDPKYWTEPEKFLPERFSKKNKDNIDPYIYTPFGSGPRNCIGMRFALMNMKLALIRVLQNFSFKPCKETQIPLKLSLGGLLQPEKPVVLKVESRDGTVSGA
Nuclear receptor subfamily 1 group I member 2 (Rattus norvegicus), sequence (Q9R1A7 whole entry, looked up): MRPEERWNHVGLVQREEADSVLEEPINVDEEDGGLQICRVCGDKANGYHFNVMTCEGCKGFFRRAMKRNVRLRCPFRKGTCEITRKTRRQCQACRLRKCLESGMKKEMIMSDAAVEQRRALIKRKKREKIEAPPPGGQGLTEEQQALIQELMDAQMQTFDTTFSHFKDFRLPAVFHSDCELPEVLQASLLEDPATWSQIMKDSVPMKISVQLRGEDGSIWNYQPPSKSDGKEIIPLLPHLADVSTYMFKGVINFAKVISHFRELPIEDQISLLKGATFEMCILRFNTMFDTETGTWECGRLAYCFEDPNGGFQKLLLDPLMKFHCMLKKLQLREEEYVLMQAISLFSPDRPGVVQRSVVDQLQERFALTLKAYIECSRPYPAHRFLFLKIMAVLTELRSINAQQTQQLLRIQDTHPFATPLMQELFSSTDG

For the compound `N#Cc1cc(NC(=O)C(=O)O)c(Cl)c(NC(=O)C(=O)O)c1`, the result in test [1], in test [2], in test [3], in [5] and in [6] was inactive. The Potency result in [4], in test [7], in test [8], in test [9], in test [10] and in test [11] was “inactive” in each case. For the same compound, the Potency result in test [12] and in test [13] was “inactive” in each case.
With `C=CCN1CCc2nc(N)sc2CC1`, the outcome in test [1], in test [14], in test [2], in [5], in [6] and in test [17] was inactive. Moreover, in test [18], the result was inactive. Besides, the Potency entry in test [15], in test [4], in test [10], in [11], in [12] and in test [13] was “inactive” in each case. The max activation in test [16] is -4.96%.
For `BrCCOc1ccccc1`, the outcome in test [1], in test [14], in [2], in test [3] and in [6] was inactive. In addition, the Potency result in [15], in test [7], in [10] and in test [12] was “inactive” each time. The Potency in test [8] is 56.6 µM (active); in test [9], 89.6 µM (active).
For `CN(C)CCCN(C)C`, the values for the activation in test [1], in [15] and in [7] were -1.23% [at 6.97 µM], -0.372% [at 5.23 µM] and 5.88% [at 8.39 µM], respectively. Moreover, in [14], the activity, negative = inhibition is -3.47% [at 4.65 µM]. The activity change, negative = cytotoxicity in test [2] is 11.9% [at 8.39 µM]; in [6], 6.58% [at 8.39 µM]. Moreover, the caspase activation in [3] is 0.348% [at 8.39 µM]. Further, the activity change, negative = inhibition is -7.64% [at 10.5 µM] in [8], -19.3% [at 10.5 µM] in test [9], -13.3% [at 10.5 µM] in [10] and 12.7% [at 10.5 µM] in test [13]. The Potency in [11] was 1.95 µM (active).
For `O=c1c(O)c(O)c1=O`, the call in test [1], in [2], in test [3], in test [5] and in [6] was inactive. Further, the Potency entry in test [4], in test [7], in test [8], in test [9], in test [10] and in test [13] was “inactive” each time.
Take `CCCCCCCCC1CO1` (configuration not stated): the compound was classed as inactive in test [1], in [2], in test [3], in test [5] and in test [6]. For the same compound, the Potency entry in test [4], in [9], in test [10], in test [11], in test [12] and in test [13] was “inactive” throughout. For the same compound, the Potency in [7] is 55.7 µM (active).
Consider `CC(C)OC(=O)C(C(=O)OC(C)C)=C1SC=CS1`, for which the outcome in test [1], in [14], in [2], in test [5], in [6] and in test [17] was inactive. Also, in test [18], the outcome was inactive. The Potency result in [15], in [4], in test [8], in [12] and in [13] was “inactive” in each case. For the same compound, the Potency was 26.6 µM (active) in [7], 34.7 µM (active) in test [9] and 13.8 µM (active) in test [11]. Moreover, the max activation in test [16] is 6.37%.
For the compound `CCCCCCCCCCCCCC(=O)OCC`, the compound was called inactive in [1], in test [14] and in [2]. In addition, the Potency result in test [15], in test [4], in [7], in test [8], in test [9] and in test [10] was “inactive” in each case. Moreover, the Potency result in test [12] and in test [13] was “inactive” throughout.
As to `O=S(=O)(O)CC(O)CCl` (configuration not stated), the compound was called inactive in test [1], in test [14], in test [2] and in test [6]. Further, the Potency entry in test [15], in test [4], in test [8], in test [9], in test [10] and in [11] was “inactive” in each case. Also, the Potency entry in test [12] and in test [13] was “inactive” in each case.
